Assay results: PubChem BioAssay AID588358 (NMMLSC, 2011)
The whole screen tested about 310,000 compounds, of which about 1,500 (0.48%) were called active.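 The calls were made as follows: active = binding more than 3 SD below its plate's average and above zero; inconclusive = below that plate limit but binding exactly zero; inactive = the rest.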 Shown is part of a subset that was picked to be rich in actives.

biological target: Desmoglein-3 (Homo sapiens) (UniProt P32926); assay: blockers of anti-DSG3 scFv binding – biochemical, bead-based, flow cytometry, scFv-GFP, primary screen (AID 588358); conditions: DSG3-coupled beads, at 10 µM, stronger effect = lower value;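 also: hits lower antibody fragment binding to DSG3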
Sequence (P32926 whole entry, looked up, the tested form may be a part): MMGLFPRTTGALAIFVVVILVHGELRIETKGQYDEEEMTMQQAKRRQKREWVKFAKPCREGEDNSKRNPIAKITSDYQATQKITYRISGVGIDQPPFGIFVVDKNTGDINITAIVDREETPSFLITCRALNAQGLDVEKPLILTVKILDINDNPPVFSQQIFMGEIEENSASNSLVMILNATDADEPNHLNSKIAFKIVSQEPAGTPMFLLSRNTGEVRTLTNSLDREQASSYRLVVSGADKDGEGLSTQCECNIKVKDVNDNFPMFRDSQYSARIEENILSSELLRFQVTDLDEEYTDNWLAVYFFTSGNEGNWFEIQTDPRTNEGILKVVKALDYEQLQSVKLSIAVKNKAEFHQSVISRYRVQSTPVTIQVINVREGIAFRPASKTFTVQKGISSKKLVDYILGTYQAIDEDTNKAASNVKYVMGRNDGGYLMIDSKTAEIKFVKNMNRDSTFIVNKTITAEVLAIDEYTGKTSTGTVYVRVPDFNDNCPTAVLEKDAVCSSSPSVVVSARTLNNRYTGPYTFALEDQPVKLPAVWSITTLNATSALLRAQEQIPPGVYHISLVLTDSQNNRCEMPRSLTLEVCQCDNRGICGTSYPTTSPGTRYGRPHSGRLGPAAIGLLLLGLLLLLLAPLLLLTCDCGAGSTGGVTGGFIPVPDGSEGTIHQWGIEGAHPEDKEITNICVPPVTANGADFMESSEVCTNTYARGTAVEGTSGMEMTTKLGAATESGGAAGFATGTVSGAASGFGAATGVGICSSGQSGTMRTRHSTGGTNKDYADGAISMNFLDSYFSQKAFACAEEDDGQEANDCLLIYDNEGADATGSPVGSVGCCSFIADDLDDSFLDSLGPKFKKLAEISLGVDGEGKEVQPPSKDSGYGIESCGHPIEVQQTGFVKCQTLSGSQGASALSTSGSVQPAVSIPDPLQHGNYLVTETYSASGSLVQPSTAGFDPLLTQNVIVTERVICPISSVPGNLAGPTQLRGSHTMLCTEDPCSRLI

Binding (percent of control), active:
COc1ccc(-c2nc(CS(=O)CC(=O)NCc3ccccn3)c(C)o2)cc1 (configuration not stated) 17.1%
Cc1coc2c(O)cc3c(c12)OC1(N2CCCCC2)C(=O)NCCCC31 (configuration not stated) 62.7%
CCOC(=O)c1c(S(=O)(=O)Nc2cccc(Cl)c2)c(C)n(C)c1C 52%
CN(C)S(=O)(=O)c1cccc(-c2nn(-c3ccccc3)cc2/C=C2\SC(=S)N(CC(=O)O)C2=O)c1 34.1%
COc1ccc(CCNC(=S)N2CCN(S(=O)(=O)c3ccc(F)cc3)CC2)cc1 63.3%
O=C(CC(=O)c1cccnc1)c1ccccc1 66.2%
O=C(c1cc(-c2ccc(Cl)cc2)on1)N1CCN(c2ccccc2)CC1 24.2%
Cc1cc(-c2ccc(S(=O)(=O)N3CCc4ccccc4C3)s2)on1 80.5%
COc1cc(/C=C/C(=O)N2CCc3ccccc3C2)cc(OC)c1OC 68.1%
CCC(=O)Nc1ccc(Nc2nc(Cl)nc(Nc3ccc(NC(=O)CC)cc3)n2)cc1 81.3%
C/C(=N\NC(=S)Nc1ccc(C)cc1)c1cc2ccccc2o1 83.6%

Binding (percent of control), inactive:
O=Nc1c(O)cc(O)c2ccccc12 104%
Cc1ccc(-c2nn(-c3ccccc3)cc2/C=C2\SC(=S)N(CCCCCC(=O)O)C2=O)o1 93.2%
CNC(=O)C1CN(C(=O)c2cccc(S(=O)(=O)N3CCc4ccccc43)c2)c2ccccc2O1 (configuration not stated) 103%
C#Cc1cc(N2CCN(C(=O)c3ccoc3)CC2)n2nc(-c3cccc(Cl)c3)cc2n1 96%
O=C(O)C(=Cc1ccc([N+](=O)[O-])cc1)CCc1ccccc1 103%
COc1ccc(OC)c(C(=O)NC2CCCc3c2cnn3-c2cc(C)cc(C)c2)c1 (configuration not stated) 96.8%
COC(=O)c1sccc1NC(=O)c1cc(OC)c(OC)c(OC)c1 81.8%
C[C@@H]1CN([C@H](C)CO)S(=O)(=O)c2ccc(C#CC3CCCCC3)cc2O[C@H]1CN(C)C(=O)Cc1ccncc1 123%
Cc1ccnc(SC2CC(=O)N(c3ccccc3)C2=O)n1 (configuration not stated) 95.7%
CN(C)C(CNC(=O)c1cccc(S(=O)(=O)N2CCc3ccccc3C2)c1)c1ccccc1 (configuration not stated) 97.5%
COc1cc(C(=O)N2CCOC23CCN(Cc2ccccc2)CC3)cc(OC)c1OC 108%
CCOc1cc(N2CCOCC2)c(OCC)cc1NC(=O)COc1cccc(Cl)c1 96.8%
Cc1ccc(C(=O)N[C@H](C(=O)N2CCN(c3ncccn3)CC2)C(C)C)cc1 96.6%
CN(C(=O)COC(=O)c1nc(Cl)ccc1Cl)C1CCS(=O)(=O)C1 (configuration not stated) 109%
Cc1ccc(C(=O)OCC(=O)NC2CCCCCCC2)cc1C 97%
O=S(=O)(c1cccc(C(F)(F)F)c1)N1c2ccccc2-n2cccc2C1c1cccnc1 (configuration not stated) 99.9%
CCCCN1C[C@H](c2ccc(Br)cc2)[C@@H](CC(=O)Nc2ccc(Br)cc2)C1=O 102%
COc1ccc(CN2C(=O)C(CC(=O)NC3CCCCC3)CC(C(=O)N3CCOCC3)=C2C)cc1 (configuration not stated) 102%
Cc1ccc(S(=O)(=O)N2C[C@H]3C(=O)C[C@@H](c4cccc5ccccc45)N(S(=O)(=O)c4ccc(C)cc4)[C@H]3C[C@H]2c2ccc(Cl)cc2)cc1 99.7%
O=[N+]([O-])c1ccc(N2CCN(c3ccc(O)cc3)CC2)c(Cl)c1 101%
COc1ccc2c(c1)c1ncn(Cc3ccccn3)c(=O)c1n2C 112%
CSc1ncc(Cl)c(C(=O)Nc2cc(C)ccc2C)n1 95%
CCCCCCCCC(=O)NCCOc1ccccc1 96.9%
Cc1ccc(Cc2c(-c3ccccc3)nc3ccc(Cl)cn23)cc1 105%
COc1ccc(/C=C2\SC(=S)N(CCCC(=O)NC3CCCC3)C2=O)cc1OC 109%
C[C@H]1CN([C@@H](C)CO)C(=O)CCCn2nncc2CO[C@@H]1CN(C)Cc1ccc(Oc2ccccc2)cc1 101%
CCOC(=O)C(=Cc1ccccc1)C(=O)c1ccccc1 106%
Cc1ccccc1C#CC1=CC(=O)CC(C)(C)C1 97.5%
O=C(c1ccc(N2CCCC2=O)cc1)N1CCN(c2ccc(C(F)(F)F)cc2[N+](=O)[O-])CC1 99%
CC(C)(C)C(=O)OCc1nc(-c2ccc(O)c(O)c2)cs1 103%
CCN(CC(=O)Nc1ccc(NC(C)=O)cc1)C(=O)C1CC(=O)N(c2ccc3c(c2)OCCO3)C1 (configuration not stated) 102%
CC(OC(=O)c1cccc(S(=O)(=O)N2CCOCC2)c1)C(=O)NCC1CCCCC1 (configuration not stated) 106%
COc1ccc(C(=O)CCC(=O)Nc2ccc(Cl)cc2)cc1 102%
O=C(CSc1ccc(-c2ccccn2)nn1)Nc1ccccc1 101%
O=C(O)C#Cc1cccc2ccccc12 97.7%
Cc1nn(CC(=O)Nc2ccc(F)cc2)c(=O)c2ccccc12 105%
Cc1ccc(/C=N/NC(=O)c2cc3ccccc3cc2O)o1 111%
Cc1[nH]c2ccccc2c1C(=O)C(=O)NCc1nnnn1-c1cccc(F)c1 110%
Cc1ccc(NC(=O)CN2CCc3ccccc3C2)cc1C 120%
CC(CNS(=O)(=O)c1ccc(Br)cc1)CN(C)C (configuration not stated) 102%
O=C(OCc1ccccc1)N1CCC2CC1c1cc(N3CCN(S(=O)(=O)c4cc(Cl)cc(Cl)c4)CC3)ccc12 (configuration not stated) 100%
CC1(C)CN(Cc2cccnc2)C(=O)[C@H]1CC(=O)Nc1ccc(Br)cc1 96.8%
COc1ccc(CN2C(=O)C(CC(=O)NCc3cccc4ccccc34)CC(C(=O)N3CCOCC3)=C2C)cc1 (configuration not stated) 102%
O=C(NCCN1CCOCC1)c1ccc2c(c1)N(Cc1cccc(Cl)c1)C(=O)c1ccccc1S2(=O)=O 95.8%
C[C@H]1Cn2cnc(C(=O)N[C@@H](Cc3c[nH]c4ccccc34)C(=O)OC(C)(C)C)c2C(=O)N1 98.2%
CN(C)C(CNC(=O)c1cc(Br)c(Br)s1)c1ccco1 (configuration not stated) 99.7%
